Laboratory results published in PubChem BioAssay (EPA / NIEHS).
Values joined by “and” are separate entries in the source; they are usually repeats but may differ in a detail not shown here. Equal values may be shown once. A structure can be active in one record and inactive in another. Active and inactive are the calls of the source. The calls were made as follows: active = hit-call score of the fitted dose curve at least 0.9, where 1 is the maximum; inactive = score below 0.9.

Tests used:
[1] = read-out: Interferon-gamma inducible Protein 10 (IP10), CXCL10 (gene 3627); assay: BSK_hDFCGF_IP10: BioMAP Diversity Plus: hDFCGF Assay for Interferon-gamma inducible Protein 10 (IP10) Biomarker Activity (AID 2283053); conditions: primary human foreskin fibroblasts; actives raise or lower the signal
How it was run: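 Primary human foreskin fibroblasts exposed to chemicals for 24 h. IP-10 measured by ELISA; changes fitted bidirectionally against DMSO baseline.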

[2] = read-out: Urokinase-type plasminogen activator receptor (uPAR), PLAUR (gene 5329); assay: BSK_CASM3C_uPAR: BioMAP Diversity Plus: CASM3C Assay for Urokinase-type plasminogen activator receptor (uPAR) Biomarker Activity (AID 2283054); conditions: primary human coronary artery smooth muscle cells; actives raise or lower the signal;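 also: cell-surface uPAR protein level quantified by ELISA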
[3] = read-out: Vascular cell adhesion molecule 1 (VCAM1), VCAM1 (gene 7412); assay: BSK_CASM3C_VCAM1: BioMAP Diversity Plus: CASM3C Assay for Vascular cell adhesion molecule 1 (VCAM1) Biomarker Activity (AID 2283055); conditions: primary human coronary artery smooth muscle cells; actives raise or lower the signal;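 also: VCAM-1 protein level quantified by ELISA on the cells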
[4] = read-out: Collagen III, COL3A1 (gene 1281); assay: BSK_hDFCGF_CollagenIII: BioMAP Diversity Plus: hDFCGF Assay for Collagen III Biomarker Activity (AID 2283056); conditions: primary human foreskin fibroblasts; actives raise or lower the signal
How it was run: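 Cells: human foreskin fibroblasts, primary. Dosing followed by 24 h incubation, then ELISA for collagen III. Both increases and decreases scored relative to DMSO.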

[5] = read-out: Epidermal growth factor receptor (EGFR), EGFR (gene 1956); assay: BSK_hDFCGF_EGFR: BioMAP Diversity Plus: hDFCGF Assay for Epidermal growth factor receptor (EGFR) Biomarker Activity (AID 2283057); conditions: primary human foreskin fibroblasts; actives raise or lower the signal
How it was run: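 Primary human foreskin fibroblasts (hDFCGF system), sampled 24 h after dosing; EGFR quantified by ELISA. Bidirectional fit relative to DMSO baseline; SRB total-protein staining in parallel cultures for cytotoxicity.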

[6] = read-out: Interleukin-8 (IL8), CXCL8 (gene 3576); assay: BSK_hDFCGF_IL8: BioMAP Diversity Plus: hDFCGF Assay for Interleukin-8 (IL8) Biomarker Activity (AID 2283058); conditions: primary human foreskin fibroblasts; actives raise or lower the signal
How it was run: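 IL-8 levels from compound-treated primary human fibroblasts were read by ELISA at 24 h, with DMSO serving as baseline for bidirectional fitting.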

[7] = BSK_hDFCGF_Proliferation: Cell Proliferation Assessment in the BioMAP Diversity Plus: hDFCGF Assay (AID 2283059); conditions: primary human foreskin fibroblasts;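 also: curves fitted for both rise and fall of signal versus DMSO baseline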
How it was run: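 Total protein read at 560 nm after 0.1% SRB staining of TCA-fixed human skin fibroblasts, […]. Activity is fitted in both directions relative to DMSO as baseline.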

[8] = read-out: Macrophage colony-stimulating factor (MCSF), CSF1 (gene 1435); assay: BSK_hDFCGF_MCSF: BioMAP Diversity Plus: hDFCGF Assay for Macrophage colony-stimulating factor (MCSF) Biomarker Activity (AID 2283060); conditions: primary human foreskin fibroblasts; actives raise or lower the signal
How it was run: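 M-CSF levels, determined by ELISA, are taken at 24 h after dosing human skin fibroblasts. Responses in either direction are fitted with DMSO serving as the baseline.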

[9] = BSK_hDFCGF_SRB: Viability Assessment in the BioMAP Diversity Plus: hDFCGF Assay (AID 2283061); conditions: primary human foreskin fibroblasts;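 also: cells exposed to compound for 24 h before the read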
How it was run: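 Cells were dosed with test chemical, cultured 24 h, fixed with 10% TCA, then stained with 0.1% SRB and read at 560 nm. The fibroblasts were human foreskin primary cells, and DMSO served as baseline.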

[10] = read-out: TIMP metallopeptidase inhibitor 1 (TIMP1), TIMP1 (gene 7076); assay: BSK_hDFCGF_TIMP1: BioMAP Diversity Plus: hDFCGF Assay for TIMP metallopeptidase inhibitor 1 (TIMP1) Biomarker Activity (AID 2283062); conditions: primary human foreskin fibroblasts; actives raise or lower the signal
How it was run: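 Fibroblasts from human foreskin are treated with test chemical and harvested at 24 h. TIMP-1 is quantified by ELISA, and gain or loss of signal is scored against DMSO.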

Measured: AC50

CCCCC(CC)COC(=O)CCCCC(=O)OCc1ccccc1 (stereo not drawn)
inactive: all assays above

c1ccc2c(c1)Cc1ccccc1-2
inactive: all assays above

CCOC(=O)CC(O)(CC(=O)OCC)C(=O)OCC
inactive: all assays above

CCCCCCCCCCCCc1ccccc1S(=O)(=O)O
active: [1] 10.6 µM | [3] 11.2 µM | [4] 8.62 µM | [6] 13.5 µM | [7] 9.26 µM | [8] 11.4 µM | [9] 6.52 µM | [10] 11.9 µM
inactive: [2] | [5]

Nc1cccc2c(N)cccc12
active: [1] 29.1 µM | [7] 5.91 µM | [8] 12.9 µM
inactive: all other assays above

CC1=C(/C=C/C(C)=C/C=C/C(C)=C/C(=O)O)C(C)(C)CCC1
active: [1] 30.2 µM | [3] 20 µM | [4] 15 µM | [6] 38.9 µM | [7] 7.76 µM | [8] 25.2 µM | [9] 34.5 µM | [10] 31.2 µM
inactive: [2] | [5]

FC(F)(I)C(F)(F)C(F)(F)C(F)(F)C(F)(F)C(F)(F)I
inactive: [5]
active: [1] 5.72 µM [middle of 5 runs] | [2] 23.7 µM [middle of 5 runs] | [3] 19.8 µM [middle of 5 runs] | [4] 4.16 µM [middle of 5 runs] | [6] 7.02 µM [middle of 5 runs] | [7] 2.06 µM [middle of 5 runs] | [8] 4.77 µM [middle of 5 runs] | [9] 5.33 µM [middle of 5 runs] | [10] 6.72 µM [middle of 5 runs]

Cc1oc(-c2ccccc2)nc1CCOc1ccc(C[C@H](Nc2ccccc2C(=O)c2ccccc2)C(=O)O)cc1
active: [1] 3.35 µM | [2] 31.2 µM | [3] 32.8 µM | [4] 3.34 µM | [5] 1.85 µM | [6] 7.44 µM | [7] 1.81 µM | [8] 3.14 µM | [9] 2.42 µM | [10] 3.99 µM

CC(C)(C)c1cc(C(C)(C)C)c(O)c(C(C)(C)C)c1
active: [1] 32.8 µM | [4] 29.3 µM | [6] 31.5 µM | [7] 10.8 µM | [8] 31.5 µM | [9] 32 µM | [10] 31.8 µM
inactive: [2] | [3] | [5]

CN1CCN(c2ccccc2/C=C2\SCCN(c3ccc(Cl)c(Cl)c3)C2=O)CC1
active: [1] 30.7 µM | [4] 13.7 µM | [6] 32.3 µM | [7] 5.54 µM | [8] 23.5 µM | [9] 28.3 µM | [10] 33.7 µM
inactive: [2] | [3] | [5]

CCCCOCCO
inactive: all assays above

Cc1cc(CCN2CCN(c3nsc4ccccc34)CC2)cc2c1NC(=O)CC2(C)C
inactive: [5]
active: [1] 11.5 µM | [2] 31.1 µM | [3] 29.4 µM | [4] 9.12 µM | [6] 11.3 µM | [7] 7.83 µM | [8] 10.8 µM | [9] 13.4 µM | [10] 9.33 µM

C=C(C)C(=O)OCCC(F)(F)C(F)(F)C(F)(F)C(F)(F)C(F)(F)C(F)(F)F
inactive: [1] | [2] | [3] | [4] | [5] | [6] | [7] | [8] | [9] | [10]
active: [7] 13.8 µM | [8] 23.2 µM

C[C@@H]1C[C@H]2[C@@H]3CCC4=CC(=O)C=C[C@]4(C)[C@@]3(F)[C@@H](O)C[C@]2(C)[C@@]1(O)C(=O)COP(=O)(O)O
active: [1] 696 nM and 895 nM | [3] 0.1 µM | [7] 30.3 µM | [8] 615 nM and 730 nM | [9] 3.28 µM | [10] 2.65 µM
inactive: [1] | [2] | [3] | [4] | [5] | [6] | [7] | [8] | [9] | [10]

CN1CCC[C@H]1c1cccnc1
inactive: all assays above

N#C[C@@H]1CC(F)(F)CN1C(=O)CNC1CC2CCC(C1)N2c1ncccn1 (stereo partly drawn)
inactive: all assays above
